{"source": "PubChem BioAssay (NCI)", "note": "Compounds without any hit were thinned out: in the full panel of roughly 83,000, 20% have a hit.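 In brief: 96-well plates, 48 h treatment, single concentration, percent growth endpoint.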 Values without a mark were called inactive. Active and inactive are the calls of the source.", "data": [{"test_system": "UACC-62 melanoma", "test": "NCI-60 one-dose screen, 48 h (100 = growth as untreated, 0 = no growth, -100 = all killed)", "conditions": "10 µM unless noted", "protocol": "Growth inhibition of the UACC-62 human tumor cell line is measured as a screen for anti-cancer activity. Cells are grown in 96 well plates and exposed to the test compound for 48 hours. Compounds are tested at a single concentration, which is 10^-5 M for most compounds. The reported endpoint is percent growth (GI% or GIPRCNT), where numbers from 0 - 100% represent growth inhibition, and numbers from -100% - 0 represent cell death. For example, a value of 40 represents 60% growth inhibition. A value of 0 means no net growth occurred over the course of the experiment. A value of -40 indicates 40% of cells at the beginning of the experiment died by the end of the experiment. A value of -100 means all cells are dead at the end of the experiment.\nNCI-60 Human Tumor Cell Lines Screen was performed using the standard one-dose NCI protocol, which is described in more detail at https://dtp.cancer.gov/discovery_development/nci-60/default.htm.\nCompounds with GIPRCNT values below 10 were considered active. Activity score was based on GIPRCNT using the following formula: […]\nScore is 0 for GIPRCNT values of 100 or above, 50 for GIPRCNT values of 0, and 100 for GIPRCNT values of -100.", "values": [{"smiles": "C=C1C(=O)O[C@H]2[C@H]1CC/C(Cn1cc(CNCCc3c[nH]c4ccc(Cl)cc34)nn1)=C\\CC[C@@]1(C)O[C@@H]21", "growth": "63%"}, {"smiles": "CCCCCCNc1cc(C)nc2ccc(OC)cc12", "growth": "64.1%"}, {"smiles": "CC(C)CCC[C@@H](C)[C@H]1CCC2C3=CCn4c(=O)ccc(=O)n4C3CC[C@@]21C", "note": "(stereo not given in full)", "growth": "-97.5% (active)"}, {"smiles": "O=C(Nc1ccccc1Cl)OCCN1CCOCC1", "growth": "101%"}, {"smiles": "O=C(c1ccccc1)c1ccc(N2C(=O)C3C4c5ccccc5C(/C=C/C(=O)c5ccccn5)(c5ccccc54)C3C2=O)cc1", "note": "(stereo not given)", "growth": "21%"}, {"smiles": "COC(=O)[C@]12CC[C@@H](C)[C@H](C)[C@@H]1C1=CC[C@@H]3[C@@]4(C)C(C=O)=C[C@@](C)(CO)C4=CC[C@@]3(C)[C@]1(C)CC2", "growth": "42.9%"}, {"smiles": "CC(C)n1nc(C#Cc2cccc3cc(-c4cccc(C(F)(F)F)c4)ncc23)c2c(N)ncnc21", "growth": "66.6%"}, {"smiles": "NS(=O)(=O)c1cnccc1-n1ccc(=O)c(S(N)(=O)=O)c1", "growth": "96.9%"}, {"smiles": "CCNCCNc1cc(-c2cccc(C(F)(F)F)c2)c(C#N)c2nc3ccccc3n12", "growth": "-68.6% (active)"}, {"smiles": "CCCCCCCC/C=C/CCCCCCCC1=NCC[N+]1(CCO)CCO", "growth": "69.4%"}, {"smiles": "N#Cc1c(-c2ccccc2)nc(SCC2CO2)nc1N1CCOCC1", "note": "(stereo not given)", "growth": "51.9%"}, {"smiles": "COC(=O)c1ccc(CSc2nnc(-c3ccncc3)o2)cc1", "growth": "97.5%"}, {"smiles": "C#CC[C@H](N)C(=O)O", "growth": "95.4% [20 µM]"}, {"smiles": "CC(/C=N/NC(=O)c1cc(-c2ccco2)[nH]n1)=C\\c1ccccc1", "growth": "94%"}, {"smiles": "O=C(Nc1ccccc1)c1sc(-c2cccc(C(F)(F)F)c2)cc1O", "growth": "23.3%"}, {"smiles": "Cc1nc(Nc2ccc(NC(=S)Nc3ccccc3)cc2)nc2nc(SCc3ccccc3)[nH]c(=O)c12", "growth": "81.7%"}, {"smiles": "CCOc1cc(C2C(Cl)C(=O)N2n2cnnc2)ccc1O", "note": "(stereo not given)", "growth": "95.5%"}, {"smiles": "COc1cc2c(O)n(CCCn3ccnc3)c3c4cnc5cccc(c(=O)c3c2cc1OC)c54", "growth": "15%"}, {"smiles": "COc1cc(CNC(=O)/C=C/C=C/c2ccc3c(c2)OCO3)ccc1OCc1cn(-c2ccc(Cl)c(Cl)c2)nn1", "growth": "-46.7% (active)"}, {"smiles": "COc1cc(-c2cccc([N+](=O)[O-])c2)c(-c2nc(-c3ccccc3)c(-c3ccccc3)n2C2CC2)cc1OC", "growth": "53.5%"}, {"smiles": "O=C(O)c1ccc(CO)o1", "growth": "101%"}, {"smiles": "COc1ccc(-c2cc(-c3cc(OC)ccc3O)[nH]c(=O)c2C#N)cc1", "growth": "41.4%"}, {"smiles": "O=C1C2=C(CCN(Cc3ccccc3)C2)N2CCN=C2N1Cc1ccc(C(F)(F)F)cc1", "growth": "18.4%"}, {"smiles": "CCOC(=O)Cc1csc2nc(-c3ccccc3)nn12", "growth": "98.6%"}, {"smiles": "CCCCOc1ccc(NC(=O)n2nc(N=NN(C)C)c3ccc(Cl)cc32)cc1", "growth": "86.4%"}, {"smiles": "C=C(C=O)[C@@H]1CC=C(C=O)CC1", "growth": "-21.6% (active)"}, {"smiles": "O=C(Nc1ccccn1)[C@H](O)[C@@H](O)C(=O)N1CCOCC1", "growth": "108%"}, {"smiles": "CCNCCNc1cc(-c2ccc(Cl)cc2)c(C#N)c2nc3ccccc3n12", "growth": "-82.7% (active)"}, {"smiles": "COc1ccc(-n2ncn(CCCCCCn3cnn(-c4ccc(OC)cc4)c3=O)c2=O)cc1", "growth": "76.5%"}, {"smiles": "CCN(CC)c1ccc(Nc2ccc(CC(=O)c3ccccc3)cc2)cc1", "growth": "78.5%"}, {"smiles": "O=c1[nH]nc(-c2ccc(Cl)cc2)cc1Cc1ccccc1", "growth": "79.3%"}, {"smiles": "CC1(C)CC(=O)c2c(ccc(C(=O)C[C@H](N)CO)c2N)O1", "growth": "11%"}, {"smiles": "Cn1cc(-c2ccc3ncc(-c4ccc(CC(=O)Nc5cc(C(C)(C)C)nn5C)cc4)cc3c2)cn1", "growth": "-33.9% [30 µM] (active)"}, {"smiles": "CSc1nc2sc3cc(Cl)ccc3n2c(=N)c1C#N", "growth": "59.4%"}, {"smiles": "CCCn1nc(-c2ccccc2)c2c(-c3ccccc3)onc2c1=O", "growth": "53.8%"}, {"smiles": "Cc1c2c(cn1Cc1ccccc1)CCc1cn[nH]c1-2", "growth": "76.8%"}, {"smiles": "COc1ccc(-n2sc(=O)n(Cc3ccc(COC(=O)C(C)c4ccc(CC(C)C)cc4)cc3)c2=O)cc1", "note": "(stereo not given)", "growth": "55.2%"}, {"smiles": "COc1c(C)cnc(CSc2nc(-c3ccc(C)cc3)cn2-c2ccc(Cl)cc2)c1C", "growth": "81.8%"}, {"smiles": "O=C1NN(C(=O)c2ccc(O)cc2)C(c2ccccc2)=N/C1=C\\c1cn(-c2ccccc2)nc1-c1ccccc1", "growth": "92.9%"}, {"smiles": "O=C1/C(=C/c2ccccc2[N+](=O)[O-])COc2ccc(O)c(O)c21", "growth": "-86.6% (active)"}]}]}
